Reference: PubChem BioAssay (NCI)
Compounds without any hit were thinned out: in the full panel of roughly 79,000, 15% have a hit. Cut-off read from the data, not from the text of the source: active = growth inhibition above about 70%; inactive = the rest.

Tests used:
[1] = NCI Yeast Anticancer Drug Screen. Data for the rad50 strain (AID 155);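 note: 0% = growth of vehicle-only cultures of the same strain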; conditions: S. cerevisiae rad50 strain growth inhibition; at 50.0 µM; active compounds read high
How it was run: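 Yeast carrying a defined DNA repair defect were exposed to test compounds, and growth was compared with vehicle-treated controls to give percent inhibition.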

[2] = NCI Yeast Anticancer Drug Screen. Data for the mec2-1 strain (AID 157); conditions: S. cerevisiae mec2-1 strain, at 50.0 µM, active compounds read high
How it was run: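 Compounds were applied to mec2-1 yeast cells. Their growth was then compared with that of vehicle-treated cultures to give growth inhibition.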

[3] = NCI Yeast Anticancer Drug Screen. Data for the sgs1 mgt1 strain (AID 161);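 note: 0% = growth of cultures given vehicle only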; conditions: S. cerevisiae sgs1 mgt1 strain, at 50.0 µM, active compounds read high
How it was run: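 Compounds are added to genetically altered yeast, and growth is compared with cultures given vehicle alone to give percent inhibition.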

[4] = NCI Yeast Anticancer Drug Screen. Data for the cln2 rad14 strain (AID 165);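 note: 0% = growth equal to vehicle treated cultures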; conditions: S. cerevisiae cln2 rad14 strain, at 50.0 µM, active compounds read high
How it was run: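 Strain: cln2 rad14 yeast, altered in cell cycle control and DNA damage repair. Read-out: growth inhibition vs vehicle.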

[5] = NCI Yeast Anticancer Drug Screen. Data for the bub3 strain (AID 167); conditions: S. cerevisiae bub3 mutant strain, at 50.0 µM, active compounds read high
How it was run: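 Compounds were applied to a genetically altered yeast strain carrying a cell-cycle control defect. Growth inhibition was scored against vehicle-treated controls.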

[6] = NCI Yeast Anticancer Drug Screen. Data for the mlh1 rad18 strain (AID 175); conditions: S. cerevisiae mlh1 rad18 strain growth inhibition; at 50.0 µM; active compounds read high
How it was run: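 A repair-deficient yeast strain is exposed to test compound, and growth is scored relative to vehicle-treated controls.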

Measured: growth inhibition

C/C(=N/O)c1ccc[nH]1
inactive: [1] -3.6% | [2] 9% | [3] -5.5% | [4] 20.1% | [5] 13.2% | [6] 0.3%

CC1(C)COC(C)(Cc2ccccc2)OC1
inactive: [1] -5.9% | [2] 3.55% | [3] -15.7% | [4] -65.3% | [5] -22.1% | [6] -11.7%

O=C1NC(N2CCCCC2)=N/C1=C\c1cccs1
inactive: [1] 2.5% | [2] 2.2% | [3] -12.9% | [4] 7.05% | [5] -11.8% | [6] -29.4%

Cc1ccccc1N=Cc1ccccc1[N+](=O)[O-]
inactive: [1] 17.1% | [2] 9.65% | [3] -1.1% | [4] -22.2% | [5] -0.6% | [6] 8.1%

COc1cc(OC)c(OC(=O)CCl)c(OC)c1
inactive: [1] -3.85% | [2] 1.3% | [3] 3.2% | [4] 1.7% | [5] 11.2% | [6] 17.4%

CCN(CC)CCn1c2ccccc2c(=O)c2c(O)ccc(O)c21
inactive: [1] 14.8% | [2] -1.3% | [3] 3.35% | [4] 4.45% | [5] 6.95% | [6] -0.55%

CCC(CC)(C[NH-])C[NH-].[Cl][Pt+2][Cl]
inactive: [1] 10% | [2] 41.7% | [3] 10% | [4] 16.2% | [5] 18.2% | [6] -7.95%

Cc1ccc2c(c1O)C(=O)c1ccccc1C2=O
inactive: [1] 35% | [2] 13.1% | [3] -8.8% | [4] -16.9% | [5] 29.7% | [6] 46.5%

Cc1ccc(C(C)C)cc1O
inactive: [1] 17.6% | [2] 9.5% | [3] 19.1% | [4] 27% | [5] 13.7% | [6] 32.4%

NC(Cc1c[nH]c2ccc(O)cc12)C(=O)O (stereo unspecified)
inactive: [1] -5.85% | [2] -8.35% | [3] -4.9% | [4] 4.9% | [5] -0.7% | [6] -9.3%

C=CCNC(=S)/N=C/c1c(O)c2ccccc2oc1=O
inactive: [1] -33.5% | [2] -29.6% | [3] -43% | [4] -33.6% | [5] -53% | [6] -46.9%

Cc1ccc(S(=O)(=O)c2ccccc2C)s1
inactive: [1] -9% | [2] -32.5% | [3] -16.4% | [4] 11.5% | [5] -14.6% | [6] -12.1%

O=C1CCC(C(=O)Nc2ccc(Cl)c(Cl)c2)N1 (stereo unspecified)
inactive: [1] 1.75% | [2] 10.6% | [3] 8.5% | [4] -10.7% | [5] 1.1% | [6] -8.15%

Clc1ccc2c(c1)CCc1cccnc1C2=C1CCNCC1
inactive: [1] 8.55% | [2] -4.5% | [3] -20.6% | [4] 16.1% | [5] 0.4% | [6] -15.1%

COc1c(F)c(F)c(/C(O)=C\c2nc3ccccc3[nH]c2=O)c(F)c1F
inactive: [1] -19.6% | [2] -22.9% | [3] -17.4% | [4] 13.6% | [5] -2.05% | [6] -11.3%

O=C1CN(C2CCCCC2)CC(=O)N2C(c3ccccc3)CCCN12 (stereo unspecified)
inactive: [1] 3.3% | [2] -5.4% | [3] 14.7% | [4] 11.8% | [5] 0.55% | [6] -1.85%

COc1ccc(C2C(N)=NCC2c2ccccn2)cc1 (stereo unspecified)
inactive: [1] -21.9% | [2] -17.6% | [3] -12.4% | [4] 16.1% | [5] -9.55% | [6] -12.3%

S=c1[nH]c2ccccc2n1CCc1ccncc1
inactive: [1] -6.8% | [2] -15.1% | [3] 22.2% | [4] -1.5% | [5] 1.05% | [6] 3.5%

CC(Br)CCc1ccccc1Br (stereo unspecified)
inactive: [1] 3.95% | [2] -8.9% | [3] -2.95% | [4] -39.5% | [5] 19.9% | [6] 10.7%

Cc1cc(=O)oc2cc(NC(=O)C(CCCN=C(N)N)NC(=O)OCc3ccccc3)ccc12 (stereo unspecified)
inactive: [1] 26.5% | [2] -17.4% | [3] 23.1% | [4] -2.95% | [5] -4.1% | [6] 7.1%

Cc1ccc(O)c2occ(C)c12
inactive: [1] 17.7% | [2] 12.1% | [3] 10.5% | [4] 36.9% | [5] -2.8% | [6] 39.5%

O=C(NC12CC3CC(CC(C3)C1)C2)C(=O)c1c[nH]c2ccc(Br)cc12
inactive: [1] -21.9% | [2] -20.3% | [3] -14.1% | [4] -21.4% | [5] -2.95% | [6] -52.4%

CCCCCSC1CCCC1
inactive: [1] 35% | [2] -10% | [3] 7.65% | [4] -2.2% | [5] 9.5% | [6] 28.7%

NCC1OC(OC2C(CO)OC(OC3C(O)C(N)CC(N)C3OC3OC(CO)C(O)C(O)C3N)C2O)C(N)C(O)C1O (stereo unspecified)
inactive: [1] 33.8% | [2] -18.1% | [3] 1.85% | [4] 1.4% | [5] 27.6% | [6] 33.7%

Cc1nc2c(c(=O)[nH]1)S/C(=C(/C#N)c1nc3ccccc3[nH]1)N2c1ccccc1
inactive: [1] -39.8% | [2] -29% | [3] -42.4% | [4] -22% | [5] -40.8% | [6] -47.9%

CCC(Sc1cc(Cl)c(C)cc1S(=O)(=O)Nc1nc(N)nc(N(C)C)n1)C(=O)O (stereo unspecified)
inactive: [1] -16.1% | [2] -10.1% | [3] 6.3% | [4] 25.2% | [5] -12.3% | [6] 2%

CC(=O)O[C@H]1CC(C)(C)C(=C=C/C(C)=C/C=C/C=C/C=C(C)/C=C2C=C(/C=C/[C@@]34O[C@]3(C)C[C@@H](O)CC4(C)C)C(=O)O/2)[C@](C)(O)C1
inactive: [1] 9.55% | [2] 32.5% | [3] 0.9% | [4] 6.2% | [5] 3.6% | [6] 3.95%

C=CCOc1cc2c(cc1C(C)c1ccc(OC)c(OC)c1)OCO2 (stereo unspecified)
inactive: [1] 32.9% | [2] -3.2% | [3] 17.3% | [4] 18.4% | [5] 6.25% | [6] 49.2%

[C-]#[N+]C([N+]#[C-])=C(C)OCC
inactive: [1] 7.9% | [2] 5.1% | [3] -5.2% | [4] 10.8% | [5] 21.6% | [6] 2.5%

CC/C(=N/N(C)C)C(=O)OC(C)(C)C
inactive: [1] -42.9% | [2] -24.6% | [3] -15.8% | [4] -44.6% | [5] 1.35% | [6] -4.2%

Cn1c2c(c3ccccc31)C(=O)CC2(C)C
inactive: [1] -5.6% | [2] -4.8% | [3] -2.35% | [4] -18.2% | [5] -30.6% | [6] 2.15%

O=C(O)c1ccc2c(c1C(=O)O)C(=O)OC2(c1ccc(O)cc1)c1ccc(O)cc1
inactive: [1] -14.8% | [2] 11.7% | [3] -21.6% | [4] -21.8% | [5] -10.9% | [6] 4.85%

NC(=O)CC(N)C(=O)OCc1ccc([N+](=O)[O-])cc1 (stereo unspecified)
inactive: [1] -12.7% | [2] 0% | [3] -3.45% | [4] -11.2% | [5] -5.95% | [6] -11.3%

C[N+](C)([O-])CCCNc1ccnc2cccc([N+](=O)[O-])c12
inactive: [1] 24.1% | [2] 6.6% | [3] 28.9% | [4] 8.4% | [5] 9.95% | [6] -21.4%

CC(=O)NCCO
inactive: [1] -12.7% | [2] -22.8% | [3] -12.7% | [4] -19.4% | [5] 3.9% | [6] 7.25%

Nc1cccc(-c2nc3ncnc(N)c3[nH]2)c1
inactive: [1] 8.6% | [2] -2.15% | [3] -5.5% | [4] -46.9% | [5] -18.5% | [6] -11.2%

Nc1n[nH]c(=S)n1Cc1ccccc1
inactive: [1] -21.8% | [2] -10% | [3] -27.1% | [4] -18.2% | [5] -14.6% | [6] -10.7%

CCC(CO)(C(=O)O)c1ccccc1 (stereo unspecified)
inactive: [1] 1.85% | [2] 22.2% | [3] 4.95% | [4] 46.9% | [5] 4.6% | [6] 2.3%

COc1ccc2ccc3c(CCN(C)C#N)cc4c(c3c2c1OC(C)=O)OCO4
inactive: [1] 11.7% | [2] -2.15% | [3] -8.9% | [4] 6.6% | [5] -0.95% | [6] 0.15%

Cc1c(N(C)C)ccc2c(=O)c3cccc(CC(=O)O)c3oc12
inactive: [1] 20% | [2] 21.7% | [3] -5.35% | [4] 8.6% | [5] -16.1% | [6] -5.05%

Cc1csc(NC(=O)C2C3CCC(O3)C2C(=O)O)n1 (stereo unspecified)
inactive: [1] 22.1% | [2] -11.2% | [3] -6.5% | [4] 10.4% | [5] -4.95% | [6] -12.6%
